Laboratory results taken from the supplement of paper PMC6555819.

How the values were obtained:
Assay in all cases: PBM binding z-score (relative to random genomic background probes); higher = stronger binding; sequences stand for … in GC…GCGATTGACAGCGTAGAATGAAGG
[1] = test system: FXR:RXRa (NR concentration 270 nM, RXRa partner concentration 90 nM)
Procedure, shortened: (§1)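 Probes were double-stranded and carried 34-nt variable regions with direct-repeat seeds, single-nucleotide variants, half-site ablations and random human genomic background sequences, printed on custom Agilent 4×180K protein-binding microarrays. Arrays were incubated 1 h with ligand-free nuclear receptor dimers in PBS pH 7.4, 2% milk, 0.02% Triton X-100, 1 mM DTT, 0.2 mg/mL BSA and 0.4 mg/ml salmon testes DNA. Antibodies against each partner (one per run) detected binding, and scanned fluorescence was regression-normalized. Binding z-scores use the random background probes as reference.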

[2] = test system: LXRa:RXRa (NR concentration 270 nM, RXRa partner concentration 90 nM)
Procedure, shortened: as §1

[3] = test system: LXRa homodimer (NR concentration 270 nM)
Procedure, shortened: as §1

[4] = test system: LXRb:RXRa (NR concentration 270 nM, RXRa partner concentration 90 nM)
Procedure, shortened: as §1

[5] = test system: LXRb homodimer (NR concentration 270 nM)
Procedure, shortened: as §1

[6] = test system: PPARa:RXRa (NR concentration 270 nM, RXRa partner concentration 90 nM)
Procedure, shortened: as §1

[7] = test system: PPARg:RXRa (NR concentration 180 nM, RXRa partner concentration 90 nM)
Procedure, shortened: as §1

[8] = test system: PPARg:RXRa 270nM:90nM, anti-RXR (NR concentration 270 nM, RXRa partner concentration 90 nM)
Procedure, shortened: as §1

[9] = test system: PPARg:RXRa 30nM:10nM, anti-RXR (NR concentration 30 nM, RXRa partner concentration 10 nM)
Procedure, shortened: as §1

[10] = test system: PPARg:RXRa 90nM:30nM, anti-RXR (NR concentration 90 nM, RXRa partner concentration 30 nM)
Procedure, shortened: as §1

Sequence | PBM binding z-score [1] | PBM binding z-score [2] | PBM binding z-score [3] | PBM binding z-score [4] | PBM binding z-score [5] | PBM binding z-score [6] | PBM binding z-score [7] | PBM binding z-score [8] | PBM binding z-score [9] | PBM binding z-score [10]
TCATATAGGTAAAAGGTGAAAGTTGGTGTGGTAA | 2.15 | 2.33 | 0.407 | 2.44 | 0.326 | 5.33 | 9.26 | 8.44 | 8.7 | 8.75
CCTAGCAGGCCAATCTGGGTCACTGAAGGCTTGA | 1.19 | 1.16 | -0.588 | 0.364 | -1.38 | 3.01 | 1.75 | 2.55 | 0.263 | 1.81
GCAGACAGGTGAAGCGCAGGTAACTCAGGGTGGC | -0.663 | -0.276 | -0.718 | -0.713 | -1.29 | -0.0823 | 0.129 | -0.656 | -1.07 | -0.9
TCTGCTAGGTCAACGATGGTCATCTAATCTGCTA | 3.5 | 3.34 | 0.105 | 2.03 | 0.0541 | 3.37 | 2.78 | 3.34 | 2.08 | 2.79
TCTCGGAGGCCACGAAGGTCAGAGCTTTCCAGAG | 0.966 | 1.34 | -0.257 | 1.25 | -1.36 | 2.21 | 0.256 | 1.82 | 1.63 | 1.54
CCAACTGGGGCAGAAAGGTTACCATACCATCCGG | 0.267 | 0.782 | 0.0649 | 1.12 | -0.79 | 2.53 | 2.29 | 2.56 | 0.915 | 2.11
AGAGACAGGTGATGAAGGTAACTCAGGCTATCAT | 0.266 | 0.0997 | 0.0687 | 0.476 | 0.372 | 0.328 | 0.629 | 0.513 | 0.448 | 0.733
CCTAATAGTTGACCATAAGGGCAACCGAAGCTCG | 0.919 | 0.486 | 0.29 | 0.606 | 0.214 | 0.827 | 0.664 | 0.43 | 0.117 | 0.37
TCTTGTAGATCAGCAGGTTACGAAAGCTGGCCAA | 0.0711 | -0.119 | -0.159 | 0.185 | -0.369 | 0.613 | -0.304 | 1.48 | 2.34 | 1.87
CATACAGGTTCAGCTAGGCCAGAGTAGGGACGGC | 0.788 | 1.03 | -0.0766 | 0.293 | -0.03 | 1.21 | 0.629 | 0.338 | -0.155 | 0.0738
CCTCGGAGGACAACAGGACGTCAGAGCTGCCAGA | 0.0455 | -0.556 | -0.533 | -0.881 | -0.769 | -0.616 | 0.187 | -1.2 | -0.952 | -1.19
CCTAGTTGGTCAGGAGGTCTCACACCGGATATGA | 0.237 | 0.219 | 0.125 | -0.00774 | -0.246 | 0.135 | 0.469 | 0.772 | -0.0549 | 0.338
CTTACTGGGCCAAAAAGGTCATTGATGCCGATAA | 4.42 | 4.75 | 3.31 | 4.26 | 0.76 | 5.17 | 5.05 | 5.24 | 2.89 | 4.69
TTACCAAGGTGAGCTGAGGTCTTTGATCCAACTC | -0.159 | 0.0694 | -0.392 | -0.341 | -1.02 | 0.662 | -0.133 | 0.0949 | -0.176 | -0.0349
TTACCAAGGTGAGCTGAGGTCGGTGATCCAACTC | 0.603 | 0.222 | -0.197 | 0.0956 | -1.13 | 1.07 | 0.209 | 0.517 | -0.0845 | 0.37
AGAATGAGGTTATTCGTAGATCAGGGAAGAAAGT | 2.59 | 2.61 | 0.0908 | 1.87 | -0.0255 | 3.43 | 1.64 | 1.83 | 0.552 | 1.2
ACTATTATTTGACTTAGGGCAACCGATACGACGC | 0.71 | 0.925 | 1.54 | 0.685 | 1.46 | 0.557 | 1.15 | 0.779 | 0.924 | 0.948
ACTATTAGTTGGCTTAGGGCAACCGATACGACGC | 0.0688 | -0.0139 | 0.0233 | -0.136 | 0.573 | -0.171 | 0.739 | -0.00108 | 0.0765 | 0.0615
AATACAGGGTCACCGTAGGCCAGAGTACGCACAG | 7.2 | 6.43 | 1.2 | 4.96 | 0.78 | 6.14 | 7.71 | 6.83 | 3.15 | 5.65
CTCGAATGGTCGTGCTCAGGTGAGTATACCAAAC | -0.179 | -0.419 | -0.51 | -0.227 | -0.231 | -0.0651 | -0.329 | -0.395 | -0.488 | -0.372
CGAACTAGGTCACCGGAAGGTCAAAGTCCGCATG | 6.15 | 5.95 | 4.65 | 5.17 | 0.515 | 6.04 | 9.75 | 7.7 | 5.33 | 7.57
CAAACTAGGTCACCGGAAGCTCAAAGTCCGCATG | 4.54 | 2.93 | 0.559 | 2.24 | 0.297 | 5.45 | 9.51 | 7.22 | 5.15 | 7.39
CGTCCAAGGTCAATGCTAGGTCCGTGAAAGCATT | 6.89 | 4.45 | 0.519 | 3.53 | 0.496 | 4.84 | 3.19 | 3.97 | 0.655 | 2.86
TCTGCTAGCTCAACGATGGTCAGCTAATCTGCTA | -0.518 | -0.557 | -0.771 | -1 | -1.03 | -0.335 | -0.32 | 0.116 | 1.25 | 0.838
